We go through one compound from ChEMBL document CHEMBL4649985, “Generation of a Selective Small Molecule Inhibitor of the CBP/p300 Bromodomain for Leukemia Therapy” (Cancer Res, 2015).

Several values for one entry are separate records, joined by “and”; a condition that tells them apart may be missing. Equal values may be shown once.

Assay [1] deals with Bromodomain-containing protein 4 (Homo sapiens) (UniProt O60885). The following applies: Compound concentration 10.0 uM, Protein concentration 2.0 uM.
For assay [2], the target named is T1, Transcription intermediary factor 1-alpha (Homo sapiens) (UniProt O15164).
T1 sequence (whole entry): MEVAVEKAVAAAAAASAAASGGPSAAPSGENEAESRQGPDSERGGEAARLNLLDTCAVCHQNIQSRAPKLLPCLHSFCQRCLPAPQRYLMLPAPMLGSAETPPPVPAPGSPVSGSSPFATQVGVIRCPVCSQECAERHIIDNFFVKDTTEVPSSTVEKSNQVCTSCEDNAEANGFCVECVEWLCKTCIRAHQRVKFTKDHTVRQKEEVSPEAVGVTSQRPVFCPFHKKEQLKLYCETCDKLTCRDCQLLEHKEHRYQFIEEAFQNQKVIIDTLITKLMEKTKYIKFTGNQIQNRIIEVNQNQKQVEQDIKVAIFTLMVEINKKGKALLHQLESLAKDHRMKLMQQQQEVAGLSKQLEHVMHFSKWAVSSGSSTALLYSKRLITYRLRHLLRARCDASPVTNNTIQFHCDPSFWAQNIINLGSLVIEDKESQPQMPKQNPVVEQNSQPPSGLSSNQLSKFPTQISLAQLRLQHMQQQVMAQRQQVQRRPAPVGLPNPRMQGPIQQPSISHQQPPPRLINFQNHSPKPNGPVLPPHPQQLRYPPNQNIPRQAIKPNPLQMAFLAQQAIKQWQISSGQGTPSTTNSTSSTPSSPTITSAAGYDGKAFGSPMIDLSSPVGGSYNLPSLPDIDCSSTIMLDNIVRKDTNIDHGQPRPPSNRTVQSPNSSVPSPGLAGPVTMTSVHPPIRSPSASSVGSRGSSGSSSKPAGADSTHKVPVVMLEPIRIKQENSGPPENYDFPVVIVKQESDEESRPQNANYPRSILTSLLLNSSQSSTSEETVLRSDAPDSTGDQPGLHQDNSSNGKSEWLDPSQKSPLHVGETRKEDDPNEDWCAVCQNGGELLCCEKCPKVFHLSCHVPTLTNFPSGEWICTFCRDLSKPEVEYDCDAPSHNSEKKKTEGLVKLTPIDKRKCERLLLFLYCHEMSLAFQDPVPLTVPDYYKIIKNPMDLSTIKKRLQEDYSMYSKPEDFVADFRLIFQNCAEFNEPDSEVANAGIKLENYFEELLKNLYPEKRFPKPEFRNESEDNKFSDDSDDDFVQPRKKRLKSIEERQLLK
As to conditions: Compound concentration 10.0 uM, Protein concentration 2.0 uM.

Consider `CCC(=O)N1CCOc2c(cc(-c3ccc(OC)c(OC)c3)cc2OC[C@H]2CCCN(C)C2)C1`, for which the ΔTm (as a rule, the shift of the melting midpoint relative to a reference) in assay [1] is 2.08 °C and 2.81 °C; in assay [2], 1.25 °C.
